# Only a selection was taken, and hits are over-represented in it overall.
# L3MBTL1 block: blocks human L3MBTL1 | AlphaScreen L3MBTL1–H3K9me1 peptide binding | Potency, µM (highest dose often 57.1 µM), for inactives: top-dose activity, negative = inhibition, usual class: inhibitors | Q9Y468 | 230,000 tested, 0.66% active | AID 485360; also: nearly all actives have a fitted effect of over 60% in size
#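 First, the protein-peptide complex forms for 30 min at room temperature (L3MBTL1 50 nM, biotinylated H3K9me1 peptide 75 nM). Next, compounds are pin-transferred and incubated 30 min. Finally, AlphaScreen beads are added and read after 30 min.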
# BLM inh: inhibitors of human Bloom syndrome helicase BLM; P54132; recombinant BLM DNA unwinding, fluorescence dequenching; Potency, µM (highest dose often 56.1 µM), for inactives: at the highest dose activity change, negative = inhibition, hits mostly inhibitors; 350,000 tested, 0.2% active; AID 2528;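 also: plate controls were vehicle for no effect and no enzyme for full effect; nearly all actives have a fitted effect of over 35% in size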
# RECQ1 helicase: RECQ1 (human) helicase inhibition. RECQ1 DNA unwinding, red fluorescence kinetic read. 240,000 tested, 0.54% active. AID 2549. Potency, µM (titrated, usually from 57.3 µM), inactives show at the highest dose activity, negative = inhibition, usual class: inhibitors;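 also: plate controls were vehicle for no effect and no enzyme for full effect; nearly all actives have a fitted effect of over 30% in size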
# Target sequence (P46063 whole entry, looked up): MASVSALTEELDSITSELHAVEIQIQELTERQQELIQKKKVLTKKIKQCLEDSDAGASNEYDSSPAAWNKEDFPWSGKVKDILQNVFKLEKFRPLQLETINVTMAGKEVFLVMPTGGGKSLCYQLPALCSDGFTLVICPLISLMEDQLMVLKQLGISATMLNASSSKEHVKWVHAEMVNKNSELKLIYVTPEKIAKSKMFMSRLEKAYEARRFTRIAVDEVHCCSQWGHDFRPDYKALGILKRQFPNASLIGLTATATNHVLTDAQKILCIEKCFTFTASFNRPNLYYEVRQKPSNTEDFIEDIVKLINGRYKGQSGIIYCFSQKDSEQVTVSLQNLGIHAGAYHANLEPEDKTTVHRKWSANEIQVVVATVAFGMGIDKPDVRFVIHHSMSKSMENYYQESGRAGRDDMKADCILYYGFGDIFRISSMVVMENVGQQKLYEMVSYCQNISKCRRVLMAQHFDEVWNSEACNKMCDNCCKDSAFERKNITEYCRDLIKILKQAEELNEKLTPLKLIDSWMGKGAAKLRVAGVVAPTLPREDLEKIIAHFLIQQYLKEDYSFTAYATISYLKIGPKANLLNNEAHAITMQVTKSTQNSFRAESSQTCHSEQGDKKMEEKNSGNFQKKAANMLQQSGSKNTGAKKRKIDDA
#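 RECQ1T1 50 nM; forked duplex (20 bp + 30-nt ss tails) 200 nM, ATP 2 mM final; pH 8.0, 2 mM MgCl2, 2.5 ug/ml poly(dI-dC); 15 min compound preincubation; discontinuous kinetic read over 2 h at RT.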
# APEX1 inh: APE1 (human) endonuclease inhibition. P27695. recombinant APE1, TAMRA/BHQ-2 abasic DNA cleavage fluorescence. Potency, µM (titrated, usually from 65.8 µM), inactives show at the highest dose activity change, negative = inhibition, most hits filed as inhibitors. 350,000 tested, 0.35% active. AID 2517;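 also: plate controls were vehicle for no effect and reference inhibitor for full effect; nearly all actives have a fitted effect of over 55% in size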
#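 Endonuclease cleavage of a quenched abasic-site DNA duplex (50 nM) by APE1 (0.75 nM) was tracked by TAMRA dequenching. Compounds were preincubated with enzyme 15 min at room temperature; data normalized to buffer-only and DMSO wells plus NSC13755 control.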
# KAT2A inh: blocks human GCN5L2 histone acetyltransferase; Q92830; GCN5L2 HAT assay, ThioGlo1 CoA-SH fluorescence; Potency, µM (highest dose often 58.9 µM), for the others: at the top dose activity change, negative = inhibition, actives largely listed as inhibitors; 390,000 tested, 0.21% active
#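 Enzyme at 20nM final was mixed with library compounds for 15 min at room temperature. Peptide H3(1-25) at 75uM, acetyl-CoA at 70uM and ThioGlo1 at 50uM were then added. Plates were read immediately and after 20 min (Ex340nm/Em540nm).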
# JMJD2E inh: inhibitors of human JMJD2E histone demethylase; 230,000 tested, 1.6% active; Potency, µM (series often up to 57.1 µM), without a hit: top-dose activity change, negative = inhibition, most hits filed as inhibitors; AID 2147; JMJD2E catalytic domain, FDH-coupled NADH fluorescence (FDH is formaldehyde dehydrogenase);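 also: 0% = wells with enzyme and -100% = buffer wells without enzyme; nearly all actives have a fitted effect of over 50% in size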
# * hit, by the source's call; i = inactive; ? = inconclusive; . = not tested or not shown; [ ] = dose if it differs, or a comment. Unless noted, calls follow the shape of the dose curve; as a rule, active = well fitted curve in the direction sought with a large enough effect; inconclusive = small, poorly fitted or top-dose-only effect, or another doubt; inactive = no such curve, though single readings can be large; an effect the other way counts as inactive or inconclusive. Unless noted, % is scaled to controls: 0 for no effect and ±100 for the full control effect; potency is read from the fitted curve at half-maximal effect.
SMILES,L3MBTL1 block,BLM inh,RECQ1 helicase,APEX1 inh,KAT2A inh,JMJD2E inh
Cc1ccccc1N1C(=O)NC(=O)/C(=C\c2ccc3c(c2)CCCN3Cc2ccccc2)C1=O,?,-22%,3%,-1%,?,-4%
CC(C)=CCCC1(C)C=Cc2c(O)c3c(c(CC=C(C)C)c2O1)OC12C(=CC4CC1C(C)(C)OC2(C/C=C(/C)C(=O)O)C4=O)C3=O (centres undefined),.,28µM*,i,1%,32µM*,?
Cc1cc(C=C2C(=O)N(C)C(=S)N(C)C2=O)c(C)n1-c1ccncc1,-22%,-9%,25µM*,-4%,-7%,0%
O=C1NC(=O)C(=Cc2ccc(N3CCN(C(=O)c4ccccc4)CC3)c([N+](=O)[O-])c2)C(=O)N1,.,4%,0%,8%,-11%,22µM*
CC(C)(C)NC[C@H](O)c1cc(Cl)c(N)c(Cl)c1,.,2%[21.4 µM],-5%[25.9 µM],-2%[21 µM],7%[21.4 µM],8%[25.5 µM]
O=C1NC(=O)N(Cc2ccc(F)cc2)C(=O)/C1=C\c1ccc([N+](=O)[O-])s1,.,-18%,32µM*,?,?,28µM*
Oc1cc2c(cc1O)[C@H]1c3ccccc3CN[C@H]1CC2,.,-2%,-1%,2%,0%,25µM*
CC(=O)[O][Hg][c]1ccccc1,.,5%,9%,26%,?,2.2µM*
CCn1c(O)c(/C=N/NC(=O)c2ccccc2)c(=O)[nH]c1=S,.,-5%,i,4%,-12%,32µM*
Cc1ccc(-n2c(O)c(/C=N/NC(=O)c3ccncc3)c(=O)[nH]c2=O)cc1C,-5%,0%,-1%,3%,-7%,22µM*
Cc1ccccc1-n1c(O)c(C(c2ccncc2)c2c(O)n(-c3ccccc3C)c(=O)[nH]c2=O)c(=O)[nH]c1=O,.,-2%,-4%,-7%,-24%,18µM*
O=C(Oc1ccccc1)N1CCC2(CCN(Cc3nccs3)CC2)CC1,.,-2%,-3%,0%,-1%,.
Clc1ccc(C(c2ccccc2Cl)C(Cl)(Cl)Cl)cc1 (centres undefined),.,.,-17%,12%,.,.
COc1ccccc1/C=C1\C(=O)NC(=S)N(c2ccccc2)C1=O,.,-2%,.,55%,-8%,.
COc1ccccc1-n1c(O)c(/C=N/NC(=S)Nc2ccccc2)c(=O)[nH]c1=S,41%,1%,-5%,-6%,-6%,28µM*
CNCCc1ccc(O)c(O)c1,.,.,-3%,1%,0%,14µM*
C[C@@H]1OC=C2[C@@H](O)[C@H]3O[C@H]3C(=O)[C@@]23[C@H]1[C@H]1C2=C([C@@H](O)[C@H]4O[C@@H]4C2=O)[C@@H]3O[C@@H]1C,.,0%[12.4 µM],16%[11.5 µM],-4%[12.4 µM],.,.
O=C1NC(=O)N(c2ccccc2)C(=O)/C1=C/c1ccoc1,?,-8%,-22%,?,1%,-6%
C/C=C(\C)C(=O)N[C@@H](c1ccccc1)[C@@H](O)C(=O)O[C@H]1C[C@@]2(O)[C@@H](OC(=O)c3ccccc3)C3[C@](C)(C(=O)[C@H](OC(C)=O)C(=C1C)C2(C)C)[C@@H](O)C[C@H]1OC[C@@]31OC(C)=O (some centres undefined),4%,-2%,-13%,7%,-2%,.
CNC(=S)S,.,-3%,0%,?,4%,.
N#CC(C#N)=Cc1cc(O)c(O)c(O)c1,.,.,8%,?,-30%,2µM*
O=C1NC(=S)NC(=O)C1=Cc1ccc2c(c1)CCN2CCCCl,.,16µM*,?,18µM*,3%,?
COc1ccccc1-n1c(O)c(C=NCc2ccc3c(c2)OCO3)c(=O)[nH]c1=O,-1%,-1%,-15%,1%,1%,-21%
Cc1ccc(N2C(=O)NC(=O)/C(=C\c3ccc([N+](=O)[O-])o3)C2=O)cc1,3.5µM*,-5%,?,?,-23%,-9%
CC1[C@H]2Cc3ccc(O)cc3[C@]1(C)CCN2CCc1ccccc1 (some centres undefined),?,.,.,15%,-4%,.
SMILES,L3MBTL1 block,BLM inh,RECQ1 helicase,APEX1 inh,KAT2A inh,JMJD2E inh
CCNCC,.,.,-4%,2%,.,.
CCOc1ccc(-n2c(O)c(N=Nc3c(C)n(C)n(-c4ccccc4)c3=O)c(=O)[nH]c2=O)cc1,25µM*,-1%,-8%,2%,-3%,7.9µM*
C[C@H](CCC(=O)O)[C@H]1CC[C@@H]2[C@H]3CC[C@H]4C[C@H](O)CC[C@]4(C)[C@@H]3CC[C@@]21C,.,?,-23%,?,?,9%
CCn1c(C)[n+](CC)c2ccc(S(=O)(=O)NC)cc21,0%,-2%,13%,-2%,4%,7.9µM*
COc1cc(/C=C/c2nc3ccccc3c(=O)n2-c2ccc(Br)c(C)c2)ccc1O,.,-7%,.,.,-2%,.
COc1ccc(N2C(=O)/C(=C/C=C/c3ccccc3[N+](=O)[O-])C(=O)NC2=S)cc1,.,28µM*,35µM*,15%,?,?
O=Cc1ccc(O)c(O)c1,1%,-6%,-5%,4%,-9%,4.5µM*
O=C(N/N=C/c1c(O)n(Cc2ccccc2)c(=O)[nH]c1=O)c1ccccc1O,14%,2%,-5%,6%,-17%,-3%
O=C(Nc1ccccc1)N1CC[C@@]2(CCCNC2)C1,.,-8%,i,-1%,-7%,.
COc1ccc(-c2nc3ccccc3c(=O)o2)cc1,3%,-6%,-7%,12%,-4%,25µM*
COc1ccc(N2C(=O)/C(=C/c3ccc(N(C)C)o3)C(=O)NC2=S)cc1,.,-2%,.,1%,-7%,.
CC(C)CCCC1(C)C=Cc2c(O)c3c(c(CCC(C)C)c2O1)OC12C(CC4CC1C(C)(C)OC2(CCC(C)C(=O)O)C4O)C3=O (centres undefined),.,-10%,i,-6%,?,-10%
C=CCn1c(O)c(N=Nc2c(C)n(C)n(-c3ccccc3)c2=O)c(=O)[nH]c1=S,20µM*,-8%,2%,-2%,-7%,5%
CCCCCCC(=O)N/N=C/c1c(O)n(CCc2ccccc2)c(=O)[nH]c1=O,-4%,-8%,23%,4%,-20%,?
C=CCn1c(O)c(/C=C2/C=CC=N2)c(=O)[nH]c1=O,3%,0%,11µM*,-3%,0%,-1%
CCOc1ccc2nc(N=Nc3c(O)[nH]c(=S)[nH]c3=O)sc2c1,7.9µM*,-9%,-11%,?,-11%,-6%
O=C(N/N=C/c1c(O)n(CCc2ccccc2)c(=O)[nH]c1=O)c1ccccc1O,.,-6%,-5%,-1%,?,28µM*
CC[C@@H]1/C=C/C=C/C[C@H](C)[C@@H](O)[C@](C)(O)C(=O)[C@H](C)[C@@H](O)[C@H](C)C(=O)[C@H](C)[C@@H](O)[C@H](C)/C=C/C(=O)O[C@H]2[C@@H](C)[C@@H](CC1)O[C@@]1(CC[C@@H](C)[C@@H](C[C@H](C)O)O1)[C@@H]2C,.,.,i,3%,-15%,.
O=C1NC(=O)C2(Cc3ccccc3N3CCCC32)C(=O)N1c1ccc(Cl)cc1 (centres undefined),-10%,-1%,-15%,-6%,-21%,25µM*
